Data taken from PubChem BioAssay AID2685 (National Center for Advancing Translational Sciences (NCATS), 2010).
The whole screen tested about 320,000 compounds, of which about 2,100 (0.66%) were called active. Inconclusive results (about 53%) are left out. Calls follow the shape of the dose curve; as a rule, active = well fitted inhibition curve with a large enough effect in the signal ratio, with a control signal flat (not every such curve was filed as active); inconclusive = small, poorly fitted or top-dose-only effect, or effect the other way, or a change in a side signal; inactive = flat fitted curve, though single readings scatter; the % refers to the signal ratio. The list comes from a sample in which actives are over-represented; it also holds similar structures and randomly drawn compounds.

Assay: qHTS Assay for Lipid Storage Modulators in Drosophila S3 Cells;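 as to cell number change: cells counted by Cell Tracker Red CMTPX staining in the red channel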
Conditions: BODIPY lipid droplet fluorescence, 18-24 h, cells fed with added oleic acid; cell number change: measured here: cell count max response; series mostly up to 46.1 µM
Source text: NIH Molecular Libraries Probe Production Centers Network [MLPCN] NIH Chemical Genomics Center [NCGC] MLPCN Grant: 1 R03 MH085686-01 Assay Submitter (PI): Beller, Mathias; Max-Planck-Institut fur Biophysikalische Chemie NCGC Assay Overview: Storing lipids as a reservoir for energy or the anabolism of elementary metabolites is a common feature of probably all cells and is conserved from bacteria to humans. The universal cellular lipid storage organelle is the so-called lipid storage droplet (LD). Although ubiquitous, LDs share a simple structure composed of a hydrophobic core that harbors the storage lipids, which is shielded by a droplet-specific phospholipid monolayer to which proteins are attached. The current model of LD biogenesis involves an incorporation of the lipid core into the membrane leaflets of the endoplasmic reticulum (ER) followed by a subsequent budding-like maturation of a LD, which ultimately pinches off. Once released, LD volume can increase by localized lipogenesis or fusion of existing droplet. Storage lipids are re-mobilized enzymatically by lipase activity. Lipase regulation in the adipocyte is heavily studied and involves multiple components including catecholamine signaling, the LD-associated proteins Perilipin and comparative gene identification (CGI-58) and at least two lipases named hormone sensitive lipase (HSL) and adipocyte triglyceride lipase (ATGL). LD regulation outside of the adipocyte is poorly understood and only few components are known. However, there is an urgent need to learn more about ectopic fat depots as mislocalized storage of lipids, for example in the liver or muscle, is an eminent health problem associated with insulin resistance or the metabolic syndrome. We developed a laser-scanning cytometer assay to enable 1,536-well screening and combined the results of the small molecules screen with an RNAi database based on lipid storage.
Triacsin C (Sigma-Aldrich T-4540), an inhibitor of long-chain fatty acyl CoA synthetase that blocks synthesis of triglycerides, was used as a positive control for lipid under-storage. A total of 23 nL of compound solution of different concentrations were transferred to the assay plates using a Kalypsys pin tool equipped with a 1,536-pin array containing 10-nL slotted pins (FP1S10, 0.457-mm diameter, 50.8 mm long; V&P Scientific). One microliter of oleic acid (400 uM) was added, and the plate was lidded with stainless steel rubber gasket lined lids containing pinholes. […] Fluorescence was detected by excitation of the fluorophores with a 488-nm laser on an Acumen Explorer (TTP Lab Tech). The total intensity in channel 2 (500-530 nm) reflected lipid droplet accumulation. Cells were detected using channel 3 (575-640 nm) with 5-um width and 100-um depth filters. The ratio of the number of objects in PMT channel 2 over the number of objects in PMT channel 3 was also calculated. Percent activity was computed relative to an internal control (100% inhibited lipid droplet deposition due to the presence of 20 uM Triacsin C), which was added to 32 wells/plate.
Potency is read from the fitted curve at half-maximal effect.

Row | SMILES | Potency | cell number change
1 | O=S(=O)(c1ccc(Br)cc1)c1nc(-c2ccccc2)oc1NCCN1CCOCC1 | inactive | 2.89%
2 | COc1cc2c(cc1OC)CN(C(=O)Nc1ccccc1)CC2 | inactive | 6.01%
3 | Cc1ccc2c(N)c(C(=O)N(c3ccccc3)c3ccccc3)sc2n1 | inactive | 1.13%
4 | CS(=O)(=O)c1ccc(C(=O)Nc2cccc(-c3nc4ccccc4[nH]3)c2)cc1 | inactive | 3.88%
5 | COc1ccc2[nH]cc(CCNS(=O)(=O)c3ccc(C)cc3)c2c1 | inactive | 2.67%
6 | O=C(O)CSC1c2ccccc2C(=O)N1Cc1ccccc1 (centres undefined) | inactive | -11.8%
7 | CCc1ccccc1N1CCN(S(=O)(=O)c2cc(OC)ccc2OC)CC1 | inactive | –
8 | O=C(NN(CC(O)COc1ccccc1)CC(O)COc1ccccc1)c1ccccc1 (centres undefined) | inactive | -5.14%
9 | O=C(NCc1ccccc1)c1cc(-c2cccc(O)c2)on1 | inactive | 9.36%
10 | CC1(C)N=C(/C=N/O)C=[N+]1[O-] | 6.51 µM (active) | -9.07%
11 | CCOC(=O)c1nn(-c2ccc(C)c(C)c2)c(=O)c(C#N)c1C | inactive | -19.4%
12 | O=C(O)c1nn(CC(=O)N2CCN(c3ncc(C(F)(F)F)cc3Cl)CC2)c(=O)c2ccccc12 | 0.82 µM (active) | -1.8%
13 | CNc1oc(C)nc1S(=O)(=O)c1ccc(C)cc1 | inactive | -20.3%
14 | CCCCNC(=O)[C@]1(C)CCC[C@@]2(C)C3CC[C@@]4(C)C[C@]3(CCC21)CC4=O (some centres undefined) | 0.651 µM (active) | -24.2%
15 | Cc1nn(Cc2ccccc2)c(C)c1NC(=O)CCCn1nc([N+](=O)[O-])c(Cl)c1C | inactive | -5.3%
16 | CCCc1cc(=O)oc2cc(OCC(=O)NCCc3ccc(S(N)(=O)=O)cc3)ccc12 | inactive | -10.3%
17 | C=CCOc1cccc(C2C(C(=O)c3ccco3)=C(O)C(=O)N2Cc2cccnc2)c1 (centres undefined) | inactive | 4.96%
18 | O=C(CCC(=O)Nc1ccccc1Cl)NNC(=O)c1ccco1 | inactive | 11.4%
19 | Cc1c(C)n(Cc2ccc(F)cc2)c2ccc(C(=O)NCCCN3CCOCC3)cc12 | 29.1 µM (active) | 38.2%
20 | CCN1C(=NCc2ccco2)N[C@@H](c2cccc(F)c2)C(C(=O)OC)=C1C | inactive | 16.3%
21 | CCO[C@H]1OC(C(=O)N2CCN(C)CC2)=C[C@@H](C2CC2)[C@@H]1CCCO | inactive | –
22 | CCOC(=O)N1CCN(CC(=O)N2c3ccccc3Sc3ccccc32)CC1 | inactive | -12.6%
23 | CCC(=O)Nc1ccc(S(=O)(=O)Nc2ccc(Cl)nn2)cc1 | inactive | -1.17%
24 | Cc1ccc(NS(=O)(=O)c2ccc(CCC(=O)NCc3ccccn3)cc2)cc1 | 2.59 µM (active) | -13.1%
25 | Cc1c(OC(C)C(=O)NCCCN2CCOCC2)ccc2c3c(c(=O)oc12)CCCC3 (centres undefined) | inactive | 8.4%
26 | CCC1Sc2ccc(S(=O)(=O)CCC(=O)Nc3ccc(OC(F)(F)F)cc3)cc2NC1=O (centres undefined) | inactive | 2.14%
27 | O=C(NC1CCN(S(=O)(=O)c2ccc(F)cc2)CC1)C1CCCCC1 | 5.17 µM (active) | -18.1%
28 | CCOC(=O)C1CCCCN1Cc1cccc(Oc2ccccc2)c1 (centres undefined) | inactive | -1.04%
